# Measured values from PubChem BioAssay (NCATS).
# Records with an inconclusive call do not appear. A call without a number means that no potency is given here. Active and inactive are the calls of the source. Unless noted, calls follow the shape of the dose curve; as a rule, active = well fitted curve in the direction sought with a large enough effect; inconclusive = small, poorly fitted or top-dose-only effect, or another doubt; inactive = no such curve, though single readings can be large; an effect the other way counts as inactive or inconclusive.
# Columns and labels:
# [1] = biological target: ATP-dependent 6-phosphofructokinase (Trypanosoma brucei brucei) (UniProt O15648); assay: qHTS Assay to Find Inhibitors of T. brucei phosphofructokinase: hit validation (AID 492961);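 also: luminescence reports ADP formed as PFK phosphorylates fructose-6-phosphate with ATP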
# In short: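 Inhibition of parasite PFK is measured as reduced ADP formation, quantified via luciferase after ATP depletion. Assay used 0.1 mM ATP, 0.5 mM F6P, 1.25 nM enzyme, 45 min incubation.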
# [2] = biological target: Ubiquitin carboxyl-terminal hydrolase 1 (Homo sapiens) (UniProt O94782); assay: Inhibitors of USP1/UAF1: Pilot qHTS (AID 504865);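 also: rhodamine fluorescence freed from ubiquitin-rhodamine substrate followed over time; top concentration of the series differs between compounds; nearly all actives have a fitted effect of over 35% in size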
# In short: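 1nM USP1/UAF1 + cpd, 15 min RT; start w/ Ub-Rho 150nM final; kinetic FL 480/540 nm, 6 reads q60 s. Buffer 50mM HEPES pH 7.8, 0.5mM EDTA, 1mM TCEP, 0.01% Tween-20, 0.1 mg/ml BSA.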
# [3] = biological target: Androgen receptor (Homo sapiens) (UniProt P10275); assay: qHTS assay for small molecule agonists of androgen receptor signaling (AID 588515; active = well fitted curve in the direction sought with a large enough effect in the signal ratio, with a control signal flat; the % refers to the signal ratio); conditions: AR-UAS-bla HEK293, beta-lactamase ratio, agonist 16 h; stronger effect = higher value
# In short: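 EC50 and efficacy came from Hill fits of titrations (up to 92 uM) normalized to 30 nM R1881 as 100% and DMSO as 0%. Compound exposure was 16 h at 37 C on AR-UAS-bla HEK293 cells, with a 405/460/530 nm CCF4 fluorescence read.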
# [4] = biological target: Androgen receptor (Homo sapiens) (UniProt P10275); assay: qHTS assay for small molecule antagonists of androgen receptor signaling (AID 588516; active = well fitted curve in the direction sought with a large enough effect in the signal ratio, with a control signal flat, not every such curve was filed as active; the % refers to the signal ratio)
# In short: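 HEK293 AR-UAS-bla cells, 10% dialyzed FBS medium; cpd titration + R1881 10 nM final, 16 h 37 C; CCF4 2 h RT; FRET ratio; IC50/efficacy via Hill fit.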
# [5] = biological target: Bile acid receptor (Homo sapiens) (UniProt Q96RI1); assay: qHTS assay for small molecule antagonists of farnesoid X receptor signaling (AID 588526; calls by dose curve)
# In short: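 Antagonist mode: titrated compounds tested against chenodeoxycholic acid stimulation (normalized to 50 uM CDCA and DMSO) in GeneBLAzer HEK293T cells for 16 h. Beta-lactamase read by CCF4 fluorescence; IC50 from Hill fits.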
# [6] = qHTS assay for small molecule antagonists of peroxisome proliferator-activated receptor delta signaling (AID 588535; active = well fitted inhibition curve with a large enough effect in the signal ratio, with a control signal flat, not every such curve was filed as active; the % refers to the signal ratio;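 as to max response: cells co-treated with a PPAR-delta agonist as stimulator during compound exposure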); conditions: HEK293T PPARd-UAS-bla, beta-lactamase FRET ratio, 18 h; 460 nm channel
# In short: (§1)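 Cells were seeded at 4000 per well in assay medium containing 2% charcoal/dextran FBS and held 5 hrs at 37 C. Compounds were then added for 18 hrs. CCF4 substrate was applied for 2 hrs at room temperature before fluorescence reading.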
# [7] = biological target: Peroxisome proliferator-activated receptor delta (Homo sapiens) (UniProt Q03181); assay: as above
# In short: as §1
# [8] = biological target: Peroxisome proliferator-activated receptor gamma (Homo sapiens) (UniProt P37231); assay: qHTS assay for small molecule agonists of peroxisome proliferator-activated receptor gamma signaling (AID 588536; active = well fitted curve in the direction sought with a large enough effect in the signal ratio, with a control signal flat, not every such curve was filed as active; the % refers to the signal ratio)
# In short: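 HEK293 UAS-bla reporter line, 1% charcoal/dextran FBS; titration, 16 h, 37 C; CCF4 loading 2 h RT; fluorescence 460/530 nm. Normalized to rosiglitazone 2 uM = 100%, DMSO = 0%.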
# [9] = biological target: Vitamin D3 receptor (Homo sapiens) (UniProt P11473); assay: qHTS assay for small molecule antagonists of vitamin D receptor signaling (AID 588541; calls by dose curve;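 also: receptor activated by calcitriol during compound treatment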)
# In short: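 VDR-UAS-bla HEK293T cells in 2% charcoal-stripped FBS were stimulated with 1-alpha,25-dihydroxyvitamin D3 (3 nM final) plus compound for 16 h at 37 C. The beta-lactamase CCF4 readout was normalized to 50 nM agonist and DMSO, and Hill fits gave IC50.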
# [10] = qHTS assay for small molecule agonists of retinoid X receptor alpha signaling (AID 588544; calls by dose curve); conditions: HEK293T RXRa-UAS-bla, beta-lactamase reporter, 18 h; 530 nm emission
# [11] = biological target: Retinoic acid receptor RXR-alpha (Homo sapiens) (UniProt P19793); assay: as above
# [12] = biological target: Thyroid hormone receptor beta (Homo sapiens) (UniProt P10828); assay: qHTS assay for small molecule agonists of thyroid hormone receptor beta signaling (AID 588545; calls by dose curve)
# In short: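 Compounds were tested as agonists in TR-UAS-bla-GripTite HEK 293 cells. After 18 hrs at 37 C, CCF4 substrate was added and fluorescence read after 2 hrs at room temperature.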
# [13] = qHTS assay for small molecule antagonists of retinoid X receptor alpha signaling (AID 588546; active = well fitted inhibition curve with a large enough effect in the signal ratio, with a control signal flat, not every such curve was filed as active; the % refers to the signal ratio;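 also: cells stimulated with 9-cis-retinoic acid as agonist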); conditions: HEK293T RXRa-UAS-bla, beta-lactamase ratio, antagonist mode; measured here: W530 green channel, cytotoxicity proxy
# In short: (§2)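 Beta-lactamase reporter inhibition, read as CCF4 fluorescence ratio (ex 405, em 460/530 nm) after 2 h at RT. HEK293T UAS-bla cells, 2500/well, were stimulated with 9-cis-RA at 500 or 100 nM final alongside test compound for 18 h at 37 C.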
# [14] = biological target: Retinoic acid receptor RXR-alpha (Homo sapiens) (UniProt P19793); assay: as above; conditions: HEK293T RXRa-UAS-bla, beta-lactamase ratio, antagonist mode
# In short: as §2
# [15] = biological target: Thyroid hormone receptor beta (Homo sapiens) (UniProt P10828); assay: qHTS assay for small molecule antagonists of thyroid hormone receptor beta signaling (AID 588547; active = well fitted inhibition curve with a large enough effect in the signal ratio, with a control signal flat, not every such curve was filed as active; the % refers to the signal ratio;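 also: cells stimulated with 0.4 nM T3 agonist during compound exposure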); conditions: TR-UAS-bla HEK293, beta-lactamase ratio, antagonist mode, 18 h
# In short: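 TR-UAS-bla GripTite HEK293 cells in 2% charcoal/dextran FBS medium; compounds 0.59 nM to 92 uM with T3 at 0.4nM final, 18 h at 37 C. Beta-lactamase read by CCF4 fluorescence (460/530 nm); Hill fits gave IC50 and efficacy.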
# [16] = biological target: Luciferin 4-monooxygenase (Photinus pyralis) (UniProt P08659); assay: Biochemical firefly luciferase enzyme assay for NPC (AID 624030);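 also: purified P. pyralis luciferase at 10 nM with luciferin and ATP substrate; nearly all actives have a fitted effect of over 70% in size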
# In short: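 Purified P. pyralis luciferase at 10 nM in 50 mM Tris Acetate (final), luminescence read within 5 minutes of enzyme addition to compounds. Activity normalised to PTC124 versus DMSO; concentration-response curves classed by r2, magnitude and activity.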
# [17] = S16 Schwann cell viability assay (CellTiter-Glo assay) (AID 624031); also: nearly all actives have a fitted effect of over 70% in size
# In short: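 Luminescent ATP read-out (CellTiter-Glo) after 24 h compound exposure of native S16 rat Schwann cells at 37 °C. Signals were normalized between cell-free wells and DMSO-treated cells, set as 0% activity.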
# [18] = S16 Schwann cell PMP22 intronic element firefly luciferase assay (AID 624032); also: nearly all actives have a fitted effect of over 30% in size
# In short: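 Rat S16 Schwann cells stably carrying firefly luciferase driven by a PMP22 intronic element, in 10% FBS, treated 24 h at 37 C. ONE-Glo luminescence normalized to PTC124 control and DMSO (0%); curves classed by r2, magnitude and activity.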
# [19] = S16 Schwann cell PMP22 intronic element beta-lactamase assay (AID 624044; calls by dose curve; also: nearly all actives have a fitted effect of over 15% in size); conditions: S16 rat Schwann cells, PMP22 element beta-lactamase FRET, 24 h; ratio activity, negative = inhibition: at 38.3 µM (top of the series)
# In short: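 Rat S16 Schwann cells with beta-Lac driven by a PMP22 intronic element, compound-treated 24 h at 37 °C. LiveBLAzer FRET B/G read: 460 nm normalized to potassium clavulanate vs DMSO; 535 nm FRET as viability; concentration-effect curves classified.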
# [20] = qHTS assay for small molecule agonists of the antioxidant response element (ARE) signaling pathway (AID 651741; active = well fitted activation curve with a large enough effect in the signal ratio; the % refers to the signal ratio)
# In short: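 HepG2 ARE-bla cells plated at 2,000 cells/well and incubated 5 h at 37 C/5% CO2 received 23 nL compound in DMSO. After 16 h at 37 C, LiveBLAzer B/G FRET substrate was applied for 2 h at room temperature and fluorescence read.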
# [21] = qHTS assay for small molecule activators of the nuclear factor-kappa B (NF-kB) signaling pathway (AID 651749; active = well fitted activation curve with a large enough effect in the signal ratio; the % refers to the signal ratio); conditions: NF-kB-bla ME-180 cells, beta-lactamase FRET ratio, 16 h; stronger effect = higher value
# In short: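 Incubation lasted 16 hr at 37C in 5% CO2 after 23 nL compound addition to ME-180 NF-kB-bla cells. Activation appears as beta-lactamase-mediated FRET loss.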
# [22] = biological target: Peroxisome proliferator-activated receptor alpha (Homo sapiens) (UniProt Q07869); assay: qHTS assay for small molecule agonists of the peroxisome proliferator-activated receptor alpha (PPARalpha) signaling pathway (AID 651778); conditions: PathHunter PPARalpha complementation, chemiluminescence, 6 h; max response: stronger effect = higher value
# In short: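 Enzyme-fragment complementation assay in which ligand-bound PPARalpha translocates and forms an active enzyme that generates chemiluminescence. Cells were plated overnight, exposed to compound for 6 hr at 37 C, and then given detection reagent for 60 min at room temperature.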
# [23] = qHTS assay for small molecule agonists of the antioxidant response element (ARE) signaling pathway measured by Nrf2-dependant transcriptional activity (AID 720636; active = well fitted curve in the direction sought with a large enough effect in the repeat runs; an effect the other way counts as inactive or inconclusive;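 also: HepG2 cells with an ARE-driven luciferase reporter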)
# In short: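 Cells: ARE-luc HepG2 with Nrf2-responsive luciferase. Medium contained 1% dialyzed FBS. Compound exposure lasted 16 hr at 37 C and 5% CO2, followed by ONE-Glo luciferase detection.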
# [24] = qHTS assay for small molecule agonists of the antioxidant response element (ARE) signaling pathway measured by Nrf2-dependant transcriptional activity - cell viability counter screen (AID 720653; active = well fitted curve in the direction sought with a large enough effect in the repeat runs; an effect the other way counts as inactive or inconclusive); conditions: ARE-bla HepG2 viability, CellTiter-Glo ATP luminescence, 16 h; max response: stronger effect = lower value
# In short: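 ARE-bla HepG2 cells treated with compounds for 16 h at 37C; this counter screen measures viability as intracellular ATP by CellTiter-Glo luminescence after 30 min at room temperature.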
# [25] = qHTS assay for cell viability of HEK293 cells (AID 743288); conditions: ATP luminescence (CellTiter-Glo), 18 h; max response: stronger effect = lower value; also: nearly all actives have a fitted effect of over 50% in size
# In short: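 Environmental chemicals tested in qHTS format against parental HEK293 cells; 18 h treatment, 37 C; read-out ATP luminescence (CellTiter-Glo), 30 min RT development.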
# [26] = qHTS assay for cell viability of the p53RE-bla HCT-116 cell line (AID 743292); also: nearly all actives have a fitted effect of over 55% in size
# In short: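 HCT-116 p53RE-bla cells seeded 4,000/well; 5 h at 37 C; compound (DMSO) added; 16 h at 37 C; CellTiter-Glo added, 30 min RT; luminescence read.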
# [27] = qHTS profiling for inhibitors of Plasmodium falciparum proliferation (AID 504749); also: nearly all actives have a fitted effect of over 60% in size; conditions: P. falciparum in erythrocytes, SYBR Green DNA, 72 h, at 28.7 µM (top of the series)
# In short: (§3)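 Readout was DNA-dye fluorescence from lysed cultures, ex 485/em 535 nm. Parasitized red cells had grown 72 h with compound; data scaled between 0.29 uM artemisinin and DMSO wells and corrected using vehicle-only plates.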
# 3D7 = assay: as above; conditions: P. falciparum in erythrocytes, SYBR Green DNA, 72 h; series mostly up to 28.7 µM
# In short: as §3
# 7G8 = assay: as above; conditions: P. falciparum in erythrocytes, SYBR Green DNA, 72 h; series mostly up to 28.7 µM
# In short: as §3
# AA1029 = assay: as above; conditions: P. falciparum in erythrocytes, SYBR Green DNA, 72 h; series mostly up to 28.7 µM
# In short: as §3
# AS120 = assay: as above; conditions: P. falciparum in erythrocytes, SYBR Green DNA, 72 h; series mostly up to 28.7 µM
# In short: as §3
# ATS189 = assay: as above; conditions: P. falciparum in erythrocytes, SYBR Green DNA, 72 h; series mostly up to 28.7 µM
# In short: as §3
# ATS95 = assay: as above; conditions: P. falciparum in erythrocytes, SYBR Green DNA, 72 h; series mostly up to 28.7 µM
# In short: as §3
# C2A = assay: as above; conditions: P. falciparum in erythrocytes, SYBR Green DNA, 72 h; series mostly up to 28.7 µM
# In short: as §3
# CP185 = assay: as above; conditions: P. falciparum in erythrocytes, SYBR Green DNA, 72 h; series mostly up to 28.7 µM
# In short: as §3
# CP191 = assay: as above; conditions: P. falciparum in erythrocytes, SYBR Green DNA, 72 h; series mostly up to 28.7 µM
# In short: as §3
# CP192 = assay: as above; conditions: P. falciparum in erythrocytes, SYBR Green DNA, 72 h; series mostly up to 28.7 µM
# In short: as §3
# CP194 = assay: as above; conditions: P. falciparum in erythrocytes, SYBR Green DNA, 72 h; series mostly up to 28.7 µM
# In short: as §3
# CP201 = assay: as above; conditions: P. falciparum in erythrocytes, SYBR Green DNA, 72 h; series mostly up to 28.7 µM
# In short: as §3
# CP203 = assay: as above; conditions: P. falciparum in erythrocytes, SYBR Green DNA, 72 h; series mostly up to 28.7 µM
# In short: as §3
# CP211 = assay: as above; conditions: P. falciparum in erythrocytes, SYBR Green DNA, 72 h; series mostly up to 28.7 µM
# In short: as §3
# CP215 = assay: as above; conditions: P. falciparum in erythrocytes, SYBR Green DNA, 72 h; series mostly up to 28.7 µM
# In short: as §3
# CP217 = assay: as above; conditions: P. falciparum in erythrocytes, SYBR Green DNA, 72 h; series mostly up to 28.7 µM
# In short: as §3
# Sequence of Thyroid hormone receptor beta (Homo sapiens) (P10828 whole entry, looked up): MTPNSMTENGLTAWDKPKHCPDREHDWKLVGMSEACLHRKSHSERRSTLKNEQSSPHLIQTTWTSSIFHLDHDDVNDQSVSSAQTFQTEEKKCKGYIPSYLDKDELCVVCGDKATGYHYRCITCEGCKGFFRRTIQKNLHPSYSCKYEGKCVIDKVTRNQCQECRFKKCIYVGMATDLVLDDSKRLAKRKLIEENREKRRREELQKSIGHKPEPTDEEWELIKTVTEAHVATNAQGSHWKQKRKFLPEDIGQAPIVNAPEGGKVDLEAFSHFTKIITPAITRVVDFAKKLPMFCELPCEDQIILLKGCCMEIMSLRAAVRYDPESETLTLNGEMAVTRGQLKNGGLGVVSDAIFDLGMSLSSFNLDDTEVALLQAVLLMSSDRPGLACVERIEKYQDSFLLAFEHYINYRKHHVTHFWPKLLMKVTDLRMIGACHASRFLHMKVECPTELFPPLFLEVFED
# Sequence of Retinoic acid receptor RXR-alpha (Homo sapiens) (P19793 whole entry, looked up): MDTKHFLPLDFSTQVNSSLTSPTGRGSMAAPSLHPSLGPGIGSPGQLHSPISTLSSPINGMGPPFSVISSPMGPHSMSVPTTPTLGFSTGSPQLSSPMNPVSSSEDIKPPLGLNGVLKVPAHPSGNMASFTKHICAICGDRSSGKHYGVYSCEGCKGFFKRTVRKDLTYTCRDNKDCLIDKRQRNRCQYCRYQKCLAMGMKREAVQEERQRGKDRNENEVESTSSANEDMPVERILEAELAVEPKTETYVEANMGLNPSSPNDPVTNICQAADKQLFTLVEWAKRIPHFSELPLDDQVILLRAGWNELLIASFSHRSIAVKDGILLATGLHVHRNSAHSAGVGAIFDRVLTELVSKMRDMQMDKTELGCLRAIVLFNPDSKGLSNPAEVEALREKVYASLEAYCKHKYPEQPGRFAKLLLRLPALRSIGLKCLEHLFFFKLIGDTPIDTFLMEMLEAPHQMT
# Sequence of Androgen receptor (Homo sapiens) (P10275 whole entry, looked up): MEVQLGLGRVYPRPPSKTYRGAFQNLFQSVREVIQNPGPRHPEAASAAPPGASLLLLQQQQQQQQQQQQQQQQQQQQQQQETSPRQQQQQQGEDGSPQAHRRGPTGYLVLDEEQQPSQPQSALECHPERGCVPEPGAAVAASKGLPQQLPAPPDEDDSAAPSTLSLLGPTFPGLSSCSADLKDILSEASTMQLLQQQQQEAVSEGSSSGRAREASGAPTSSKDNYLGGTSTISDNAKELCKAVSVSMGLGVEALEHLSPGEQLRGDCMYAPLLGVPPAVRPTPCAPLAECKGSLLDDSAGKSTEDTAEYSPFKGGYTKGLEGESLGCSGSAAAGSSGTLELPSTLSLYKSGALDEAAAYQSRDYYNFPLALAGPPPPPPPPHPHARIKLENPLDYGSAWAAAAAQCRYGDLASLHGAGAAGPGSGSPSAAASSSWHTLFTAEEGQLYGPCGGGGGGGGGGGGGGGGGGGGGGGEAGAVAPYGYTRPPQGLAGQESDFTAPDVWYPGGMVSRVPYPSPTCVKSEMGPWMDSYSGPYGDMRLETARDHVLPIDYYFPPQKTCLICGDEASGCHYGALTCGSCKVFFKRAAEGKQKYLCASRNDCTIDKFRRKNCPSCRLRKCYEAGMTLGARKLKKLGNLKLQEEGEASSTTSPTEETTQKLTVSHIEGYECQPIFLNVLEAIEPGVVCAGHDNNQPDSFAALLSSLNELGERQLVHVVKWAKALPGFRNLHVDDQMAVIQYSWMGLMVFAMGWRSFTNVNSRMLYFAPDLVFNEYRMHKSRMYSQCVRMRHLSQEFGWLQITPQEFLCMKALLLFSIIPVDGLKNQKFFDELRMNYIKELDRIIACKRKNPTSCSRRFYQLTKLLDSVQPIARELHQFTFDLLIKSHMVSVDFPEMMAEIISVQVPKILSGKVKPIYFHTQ
# Sequence of Peroxisome proliferator-activated receptor gamma (Homo sapiens) (P37231 whole entry, looked up): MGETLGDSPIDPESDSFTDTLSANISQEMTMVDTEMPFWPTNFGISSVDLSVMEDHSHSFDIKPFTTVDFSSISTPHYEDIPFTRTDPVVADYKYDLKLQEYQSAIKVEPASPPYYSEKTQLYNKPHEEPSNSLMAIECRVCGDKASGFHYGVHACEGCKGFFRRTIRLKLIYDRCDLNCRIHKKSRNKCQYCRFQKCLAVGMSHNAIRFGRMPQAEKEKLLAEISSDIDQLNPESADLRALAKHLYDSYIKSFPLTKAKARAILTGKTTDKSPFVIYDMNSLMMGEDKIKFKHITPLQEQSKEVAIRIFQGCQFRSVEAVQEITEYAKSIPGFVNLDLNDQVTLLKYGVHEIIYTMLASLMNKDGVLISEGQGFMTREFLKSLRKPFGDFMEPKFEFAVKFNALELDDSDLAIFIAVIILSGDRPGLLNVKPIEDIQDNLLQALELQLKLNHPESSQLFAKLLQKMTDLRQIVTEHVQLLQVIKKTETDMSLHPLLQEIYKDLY
# Sequence of Vitamin D3 receptor (Homo sapiens) (P11473 whole entry, looked up): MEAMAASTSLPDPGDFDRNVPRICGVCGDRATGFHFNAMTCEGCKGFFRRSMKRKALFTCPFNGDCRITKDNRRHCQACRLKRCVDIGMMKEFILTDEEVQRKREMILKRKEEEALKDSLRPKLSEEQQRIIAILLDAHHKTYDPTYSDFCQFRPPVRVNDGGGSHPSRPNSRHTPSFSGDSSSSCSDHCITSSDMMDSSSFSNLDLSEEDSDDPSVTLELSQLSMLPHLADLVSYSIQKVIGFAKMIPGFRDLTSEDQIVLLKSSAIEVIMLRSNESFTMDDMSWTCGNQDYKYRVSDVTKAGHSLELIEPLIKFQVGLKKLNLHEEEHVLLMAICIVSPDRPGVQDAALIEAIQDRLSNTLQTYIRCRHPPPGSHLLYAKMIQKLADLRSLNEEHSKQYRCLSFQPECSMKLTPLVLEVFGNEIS
# Sequence of Peroxisome proliferator-activated receptor alpha (Homo sapiens) (Q07869 whole entry, looked up, the tested form may be a part): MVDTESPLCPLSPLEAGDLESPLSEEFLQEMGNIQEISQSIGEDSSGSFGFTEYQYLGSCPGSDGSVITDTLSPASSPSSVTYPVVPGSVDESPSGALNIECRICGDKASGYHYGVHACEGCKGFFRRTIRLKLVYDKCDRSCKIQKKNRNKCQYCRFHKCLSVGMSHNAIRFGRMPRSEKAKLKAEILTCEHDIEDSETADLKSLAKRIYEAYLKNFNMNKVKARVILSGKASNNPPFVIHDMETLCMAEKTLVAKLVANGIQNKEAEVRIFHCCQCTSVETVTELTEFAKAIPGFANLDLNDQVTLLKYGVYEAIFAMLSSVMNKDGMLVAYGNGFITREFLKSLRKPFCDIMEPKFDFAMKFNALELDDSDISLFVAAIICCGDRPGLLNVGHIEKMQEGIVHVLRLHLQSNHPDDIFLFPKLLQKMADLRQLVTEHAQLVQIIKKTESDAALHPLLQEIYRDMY
# Sequence of Ubiquitin carboxyl-terminal hydrolase 1 (Homo sapiens) (O94782 whole entry, looked up): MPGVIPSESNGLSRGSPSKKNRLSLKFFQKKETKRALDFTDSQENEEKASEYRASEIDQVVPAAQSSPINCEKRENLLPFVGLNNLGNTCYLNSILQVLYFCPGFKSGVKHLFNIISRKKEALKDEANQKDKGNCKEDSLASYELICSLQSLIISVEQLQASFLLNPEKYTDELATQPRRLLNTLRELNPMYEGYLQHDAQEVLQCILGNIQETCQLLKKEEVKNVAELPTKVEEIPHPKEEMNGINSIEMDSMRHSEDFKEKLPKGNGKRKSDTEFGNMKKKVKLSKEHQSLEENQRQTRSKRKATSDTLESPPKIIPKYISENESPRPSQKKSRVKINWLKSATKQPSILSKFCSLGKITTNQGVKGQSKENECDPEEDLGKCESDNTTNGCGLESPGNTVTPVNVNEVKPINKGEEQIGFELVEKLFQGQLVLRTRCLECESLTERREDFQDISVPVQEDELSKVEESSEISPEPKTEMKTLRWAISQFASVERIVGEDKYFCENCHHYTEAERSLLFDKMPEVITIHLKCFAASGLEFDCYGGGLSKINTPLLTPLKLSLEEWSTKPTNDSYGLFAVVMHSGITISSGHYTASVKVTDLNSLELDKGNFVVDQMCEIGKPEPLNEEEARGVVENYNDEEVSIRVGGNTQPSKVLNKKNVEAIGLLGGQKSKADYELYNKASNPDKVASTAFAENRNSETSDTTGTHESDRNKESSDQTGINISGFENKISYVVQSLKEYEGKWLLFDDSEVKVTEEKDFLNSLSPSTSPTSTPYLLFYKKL
# Sequence of Luciferin 4-monooxygenase (Photinus pyralis) (P08659 whole entry, looked up): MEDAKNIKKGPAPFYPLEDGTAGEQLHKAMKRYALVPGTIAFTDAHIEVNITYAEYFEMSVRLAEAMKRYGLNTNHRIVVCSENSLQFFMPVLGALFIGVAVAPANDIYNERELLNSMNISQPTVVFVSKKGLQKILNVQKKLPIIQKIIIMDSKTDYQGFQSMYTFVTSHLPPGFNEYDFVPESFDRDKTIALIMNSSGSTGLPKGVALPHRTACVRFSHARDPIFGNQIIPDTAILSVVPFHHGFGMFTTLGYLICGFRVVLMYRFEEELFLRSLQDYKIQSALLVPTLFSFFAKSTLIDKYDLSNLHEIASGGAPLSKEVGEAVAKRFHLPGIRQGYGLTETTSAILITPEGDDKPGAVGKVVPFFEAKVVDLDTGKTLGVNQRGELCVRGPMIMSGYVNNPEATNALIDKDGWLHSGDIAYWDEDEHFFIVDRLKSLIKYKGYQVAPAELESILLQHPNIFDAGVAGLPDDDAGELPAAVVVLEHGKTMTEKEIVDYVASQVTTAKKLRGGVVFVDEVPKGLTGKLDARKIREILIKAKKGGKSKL
# Sequence of Peroxisome proliferator-activated receptor delta (Homo sapiens) (Q03181 whole entry, looked up): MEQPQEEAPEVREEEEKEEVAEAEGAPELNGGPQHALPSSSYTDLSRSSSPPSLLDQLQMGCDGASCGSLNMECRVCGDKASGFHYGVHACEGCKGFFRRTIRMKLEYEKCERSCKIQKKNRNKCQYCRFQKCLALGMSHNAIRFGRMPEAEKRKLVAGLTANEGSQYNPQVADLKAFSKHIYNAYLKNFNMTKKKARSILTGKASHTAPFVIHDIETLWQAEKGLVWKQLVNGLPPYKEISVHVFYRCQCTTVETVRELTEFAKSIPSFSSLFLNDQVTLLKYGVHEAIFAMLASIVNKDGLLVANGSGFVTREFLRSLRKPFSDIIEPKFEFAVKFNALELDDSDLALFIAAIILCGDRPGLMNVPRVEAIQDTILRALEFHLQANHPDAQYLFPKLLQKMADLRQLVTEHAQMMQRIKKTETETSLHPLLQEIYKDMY
smiles,measurement,setting,value
CC1CCC(C(C)C)C(O)C1 (centres undefined),Potency,[1],inactive
same,Potency,[2],inactive
same,activation,[3],13.2% (inactive)
same,outcome,[4],inactive
same,Potency,[5],inactive
same,max response,[6],8.18%
same,outcome,[7],inactive
same,outcome,[8],inactive
same,Potency,[9],inactive
same,max response,[10],-16.3%
same,outcome,[11],inactive
same,outcome,[12],inactive
same,max response,[13],-12.2%
same,max response,[14],5.79% (inactive)
same,activity change % (negative = inhibition),[15],-1.02% (inactive)
same,Potency,[16],inactive
same,Potency,[17],inactive
same,Potency,[18],inactive
same,Potency,[19],inactive
same,Potency,[20],inactive
same,activation,[21],-2.43% (inactive)
same,max response,[22],-0.619% (inactive)
same,Potency,[23],inactive
same,max response,[24],1.08% (inactive)
same,max response,[25],-1.68% (inactive)
same,Potency,[26],inactive
same,"activity, negative = inhibition",[27]; parasite line A,7.33% (inactive)
same,"activity, negative = inhibition",[27]; parasite line B,4.66% (inactive)
same,Potency,3D7,inactive
same,Potency,7G8,inactive
same,Potency,AA1029,inactive
same,Potency,AS120,inactive
same,Potency,ATS189,inactive
same,Potency,ATS95,inactive
same,Potency,C2A,inactive
same,Potency,CP185,inactive
same,Potency,CP191,inactive
same,Potency,CP192,inactive
same,Potency,CP194,inactive
same,Potency,CP201,inactive
same,Potency,CP203,inactive
same,Potency,CP211,inactive
same,Potency,CP215,inactive
same,Potency,CP217,inactive
